Structures are written as SMILES. Values without a mark were called inactive. Active and inactive are the calls of the source.

One assay in a line: plasmodial surface anion channel blockers, osmotic lysis – cell-based, P. falciparum Indochina, OD700, 1 h, primary screen (AID 1154). The conditions noted are these: P. falciparum Indochina infected RBC osmotic lysis, higher = more signal, called active from +8 up or from −8 down.
Regarding `COCCOC(=O)N1C(=O)[C@@]2(c3cc(C#CC4(O)CCCCCC4)ccc31)[C@H](C(N)=O)[C@H]1C(=O)O[C@H](c3ccccc3)[C@H](c3ccccc3)N1[C@@H]2c1ccccc1OCCO`, the z-score is 4.94.

As to `CC(CO)N1C(=O)[C@@H]2C3C(=O)OCCC/C=C\[C@H]3OC23C=CCN(Cn2nnc4ccccc42)C(=O)[C@@H]13` (some centres undefined), the z-score is 1.03.

In the case of `COC(=O)[C@@]1(Cc2ccc(OC)cc2)[C@H]2c3cc(C(=O)N(C)C)n(CCc4c[nH]c5ccc(O)cc45)c3C[C@H]2CN1C(=O)c1ccccc1`, the z-score was 4.25.

`O=c1cccc(-c2cccc(Cl)c2)o1`: the z-score was 25.8 (active).

For `O=C1O[C@H](c2ccccc2)[C@H](c2ccccc2)N2[C@H]1[C@@H](C(=O)O)[C@]1(C(=O)Nc3ccccc31)[C@H]2c1ccc(O)cc1`, the z-score was 1.26.

On to `COCCOC(=O)N1C(=O)[C@@]2(c3ccccc31)[C@H](C(=O)N1CCN(c3ncccn3)CC1)[C@H]1C(=O)O[C@H](c3ccccc3)[C@H](c3ccccc3)N1[C@@H]2c1ccc(OCCO)cc1`, for which the z-score is 16.4 (active).

With `CCOC(=O)C1=C[C@@H](c2ccccc2)N(S(=O)(=O)c2ccc(C)cc2)[C@H]1c1cccc(Cl)c1`, the z-score is 1.57.

In the case of `O=C1c2ccccc2[C@](Cc2ccccc2I)(C(=O)NCCN2CCOCC2)[C@H](c2ccc(CO)cc2)N1Cc1ccccc1`, the z-score is 4.18.

In the case of `O=C(O)[C@H]1C[C@H]2C(=O)N3CCC[C@H]3C(=O)N2[C@H]1c1cccc(OCCO)c1`, the z-score was 6.65.

A short description of another assay: plasmodial surface anion channel blockers, osmotic lysis – cell-based, P. falciparum Indochina, OD700, 2 h, primary screen (AID 1155).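 Further: lysis reports solute entry through the parasite surface anion channel PSAC.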 To be noted: P. falciparum Indochina infected erythrocytes, higher = more signal, called active from +8 up or from −8 down.
For the compound `O=C1C[C@]2(c3ccc([N+](=O)[O-])cc3)C(=O)N(Cc3ccccc3)c3cc(CO)ccc3[C@H]2N1CC12CC3CC(CC(C3)C1)C2`, the z-score was 0.37.

Take `Cc1c(NC(=O)/C(C#N)=C/C=C/c2ccc(N(C)C)cc2)c(=O)n(-c2ccccc2)n1C`: the z-score was 2.8.

On to `COCCOC(=O)N1C(=O)[C@@]2(c3ccccc31)[C@H](c1ccc(OCCO)cc1)N1[C@H](c3ccccc3)[C@H](c3ccccc3)OC(=O)[C@H]1[C@@H]2C(=O)Nc1nc2ccccc2s1`, for which the z-score was 2.02.

Turning to `COCCCNC(=O)[C@@]1(Sc2ccc(C)cc2)CC(=O)N(Cc2cc(C(F)(F)F)cc(C(F)(F)F)c2)[C@@H]1c1ccc(CO)cc1`, the z-score was 0.591.

Regarding `CCCC[C@@H]1C[C@H]1[C@@H](NC(=O)c1ccccc1)c1ccc(Cl)cc1`, the z-score was 0.589.

For the compound `CC(C)C(CO)N1C(=O)[C@]2(C)C3C(=O)OCCC/C=C\[C@H]3OC23C=CCN(c2ccc(Cl)cc2)C(=O)[C@@H]13` (some centres undefined), the z-score is 0.31.

With `COC(=O)[C@@]1(Cc2ccc(OC)cc2)[C@H]2c3cc(C(=O)N4CCCC4)n(CCc4cc5ccccc5[nH]4)c3C[C@H]2CN1C(=O)c1ccccc1`, the z-score is 0.852.

As for `CCCC[C@@H]1C[C@H]1[C@@H](NC(=O)c1cccnc1)c1ccc(-c2ccccc2)cc1`, the z-score was 0.818.

For the compound `[N-]=[N+]=Nc1ccccc1[C@@H]1OC(c2ccc(OCCCO)cc2)=N[C@]1(CCS(=O)(=O)c1ccccc1)C(=O)NCCN1CCOCC1`, the z-score was 20.8 (active).

Turning to `C[C@@H](OCc1ccccc1)C1NC(=O)[C@@]23C(=O)N[C@@H](Cc4ccccc4)C2[C@H](C)[C@@]2(C)O[C@H]2C3/C=C/C/C=C\CNC(=O)CNC1=O` (some centres undefined), the z-score is 0.095.

For `C=C(CCCC)/C(=C/C[C@@H](OC(=O)c1ccncc1)c1cccc(OCCO)c1)c1cnc2ccccc2c1`, the z-score was 3.53.

Regarding `CC(=O)n1cc(C(O)C2C=CC3C(=O)N(c4ccccc4)C(=O)C3N2Nc2ccccc2)c2ccccc21` (centres undefined), the z-score was 2.76.

Regarding `C=CCN1C(=O)[C@]2(CC=C)N=C(c3ccc(OCCCO)cc3)O[C@@H]2c2ccccc21`, the z-score is 34.2 (active).

Regarding `CCOC(=O)C[C@H]1[C@H](OC(=O)Cc2ccc3c(c2)OCO3)[C@@H](NC(=O)C2CCCCC2)c2cc(OCCCO)ccc2N1C(=O)c1ccc2ccccc2n1`, the z-score is -0.954.

As to `O=C1O[C@@H](c2ccccc2)[C@@H](c2ccccc2)N2[C@@H](c3ccccc3OCCO)[C@]3(C(=O)Nc4ccc(C#CC5=CCCCC5)cc43)[C@@H](C(=O)NC[C@H](O)c3ccccc3)[C@H]12`, the z-score is 0.526.

`O=C1OCC=C[C@H]2OC34C=CCN(Cn5nnc6ccccc65)C(=O)[C@H]3N(CCCCCCO)C(=O)[C@@H]4[C@@H]12` (some centres undefined): the z-score is 0.89.

As to `COCCCNC(=O)[C@]1(Cc2ccccc2N=[N+]=[N-])N=C(c2ccc(OCCCO)cc2)O[C@@H]1c1ccccc1N=[N+]=[N-]`, the z-score was 28.7 (active).

Regarding `CC(C)c1ccc(NN2C(C(O)c3ccco3)C=CC3C(=O)N(c4ccccc4)C(=O)C32)cc1` (centres undefined), the z-score was 1.93.

Turning to `Cc1ccc(S[C@]2(C(=O)NCC(C)C)CC(=O)N(Cc3ccccc3Cl)[C@@H]2c2ccc(CO)cc2I)cc1`, the z-score was 0.592.

Turning to `C=CCC(OC(C)=O)[C@@H]1[C@@H](N(Cc2ccc(-c3ccccc3)cc2)C(=O)c2cccc3ccccc23)c2cc(OCCCO)ccc2N1C(=O)Cc1ccc2ccccc2c1` (some centres undefined), the z-score was 0.355.

Turning to `CC=CC(O)C1C=CC2C(=O)N(C)C(=O)C2N1Nc1ccc([N+](=O)[O-])cc1[N+](=O)[O-]` (centres undefined), the z-score was 0.917.

With `CC(C)(C)OC(=O)CC[C@]1(C(=O)NCCN2CCOCC2)N=C(c2ccc(OCCCO)cc2)O[C@H]1c1ccccc1`, the z-score is 1.5.

`CCCCC(=C=CC[C@@H](O)c1ccc(OCCO)cc1)C[C@@H](O)COCc1ccccc1`: the z-score was 1.73.

For the compound `COC(=O)[C@H](Cc1ccccc1)N1CC(/C=C/C2CC2)=C[C@@H]1[C@@H](O)Cc1ccccc1`, the z-score is 0.189.

Take `COCCOC(=O)N1C(=O)[C@@]2(c3cc(C#CCC(C(=O)OC)C(=O)OC)ccc31)[C@H](c1ccc(OCCO)cc1)N1[C@H](c3ccccc3)[C@H](c3ccccc3)OC(=O)[C@H]1[C@@H]2C(=O)N1CCN(c2ncccn2)CC1`: the z-score is 1.35.

In the case of `CN(C)C(=O)[C@]1(CCC(=O)OC(C)(C)C)N=C(c2ccc(OCCCO)cc2)O[C@@H]1c1ccccc1`, the z-score is 6.32.

In the case of `COCCOC(=O)N1C(=O)[C@@]2(c3cc(C#CC4(O)CCCCCC4)ccc31)[C@H](C(N)=O)[C@H]1C(=O)O[C@H](c3ccccc3)[C@H](c3ccccc3)N1[C@@H]2c1ccccc1OCCO`, the z-score was 2.11.

As to `CC(CO)N1C(=O)[C@@H]2C3C(=O)OCCC/C=C\[C@H]3OC23C=CCN(Cn2nnc4ccccc42)C(=O)[C@@H]13` (some centres undefined), the z-score is 0.132.

On to `COC(=O)[C@@]1(Cc2ccc(OC)cc2)[C@H]2c3cc(C(=O)N(C)C)n(CCc4c[nH]c5ccc(O)cc45)c3C[C@H]2CN1C(=O)c1ccccc1`, for which the z-score was 1.25.

In the case of `O=c1cccc(-c2cccc(Cl)c2)o1`, the z-score was 10.2 (active).

With `O=C1O[C@H](c2ccccc2)[C@H](c2ccccc2)N2[C@H]1[C@@H](C(=O)O)[C@]1(C(=O)Nc3ccccc31)[C@H]2c1ccc(O)cc1`, the z-score is 0.789.

With `COCCOC(=O)N1C(=O)[C@@]2(c3ccccc31)[C@H](C(=O)N1CCN(c3ncccn3)CC1)[C@H]1C(=O)O[C@H](c3ccccc3)[C@H](c3ccccc3)N1[C@@H]2c1ccc(OCCO)cc1`, the z-score was 3.96.

On to `CCOC(=O)C1=C[C@@H](c2ccccc2)N(S(=O)(=O)c2ccc(C)cc2)[C@H]1c1cccc(Cl)c1`, for which the z-score was 1.24.

On to `O=C1c2ccccc2[C@](Cc2ccccc2I)(C(=O)NCCN2CCOCC2)[C@H](c2ccc(CO)cc2)N1Cc1ccccc1`, for which the z-score was 0.815.

For the compound `O=C(O)[C@H]1C[C@H]2C(=O)N3CCC[C@H]3C(=O)N2[C@H]1c1cccc(OCCO)c1`, the z-score is 1.08.

(Values after PubChem BioAssay.)
